Source: PubChem BioAssay AID1626 (SRMLSC, 2009)
Among all 220,000 compounds or so, about 2,000 (0.91%) were called active. About 2% were inconclusive and are not listed. The list is a sample of the results. Measured potencies and affinities stand elsewhere. A number with no mark means an inactive call. Rule as the data show it: inconclusive = inhibition above about 80% without an active follow-up result; inactive = below that; test concentration not stated here.

Assay: M. tuberculosis H37Rv growth inhibitors, H37Rv strain (AID 1626);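 also: bacteria incubated seven days before Alamar blue readout; 0% = bacteria only wells and 100% = bacteria with antibiotic wells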
Details: active compounds read high, concentration not given here
For `O=C(COC(=O)c1ccc(F)cc1F)Nc1ccc2[nH]c(=O)[nH]c2c1`, the inhibition was 0.74%. For `CCCC(=O)Nc1ccc2oc(-c3ccncc3)nc2c1`, the inhibition was 0.51%. With `Cc1c(Cl)cccc1NC(=O)Cn1c(-c2ccc(F)cc2)noc1=O` the inhibition was -3.42%. `Cc1c(O)c(S(=O)(=O)c2ccccc2)c(=O)n(-c2ccccc2)c1-c1ccccc1` gave an inhibition of -1.42%. For `NNC(=S)Nc1ccc(S(=O)(=O)N2CCOCC2)cc1`, the inhibition was -8.51%. `Cc1nc(NC(=O)c2ccc(Cl)cc2)sc1Cc1ccc2c(c1)OCO2` gave an inhibition of -0.23%. Work on `CCCOc1ccc(C(=O)Nc2nc(C)c(Cc3ccc4c(c3)OCO4)s2)cc1` yielded an inhibition of 2.21%. Work on `COc1cccc(C(=O)N(Cc2nc(-c3ccc(C)cc3)no2)C(C)C)c1` yielded an inhibition of -3.98%. In the case of `COc1cc(/C=C/C(=O)OCC(=O)NC(=O)NC(C)C)cc(S(=O)(=O)N2CCc3ccccc32)c1OC`, the inhibition is reported as 3.06%. `Cc1ccccc1CSCCNC(=O)Nc1ccccc1` showed an inhibition of -0.63%. `Cc1c2c(nc3ccccc13)OCC2` gave an inhibition of -16.5%. In the case of `Cc1c2c(nc3ccccc13)CCC(C(C)(C)C)C2` (configuration not stated), the inhibition is reported as 6.35%. In the case of `O=C(Cc1ccc([N+](=O)[O-])cc1)Nc1ccc(Cl)cc1`, the inhibition is reported as 3.56%. In the case of `Nc1c(C(=O)O)cnn1-c1ccc([N+](=O)[O-])cc1`, the inhibition is reported as -2.22%. In the case of `CCc1cccc(NC(=O)Cc2ccc([N+](=O)[O-])cc2)c1`, the inhibition is reported as 58.6%. Work on `O=C(Nc1ccc([N+](=O)[O-])cc1)Nc1ccc(Cl)cc1F` yielded an inhibition of 9.88%. `O=C(c1ccc(F)cc1)N1CCN(C2CCC(c3ccccc3)CC2)CC1` (configuration not stated) showed an inhibition of 5.5%. With `CCOC(=O)c1ccc(NC(=O)CSc2nc(NC(=O)c3ccccc3)c3c(C)c(C)oc3n2)cc1` the inhibition was 9.26%. For `COc1cc(CCN2C(=O)N[C@@H](CCc3ccccc3)C(C(C)=O)=C2C)cc(OC)c1OC`, the inhibition was -6.61%. Work on `Oc1ccc(F)c2cccnc12` yielded an inhibition of 44.5%. Compound `CC(C)COCc1ccc(O)c2ncccc12` has an inhibition of 47.1%. `Oc1ccc(CN2CCN(Cc3ccccc3)CC2)c2cccnc12` showed an inhibition of -2.63%. For `OCc1ccc(O)c2ncccc12`, the inhibition was 1.86%. `O=C(N/N=C/c1ccc(O)c2ncccc12)c1cccc(Br)c1` gave an inhibition of -4.1%. `COCc1cc(CN2CCCC2)c(O)c2ncccc12` gave an inhibition of -1.29%. For `CC(C)CC(c1nnnn1CC1CCCO1)N1CCN(Cc2ccc3c(c2)OCO3)CC1` (configuration not stated), the inhibition was 0.16%. Compound `CCN1C/C(=C/c2sccc2C)c2nc3ccccc3c(C(=O)O)c2C1` has an inhibition of -0.78%. Work on `Nc1nnnn1CC(=O)N/N=C/c1cc([N+](=O)[O-])ccc1Cl` yielded an inhibition of -0.24%. With `Cc1ccc(C(=O)COC(=O)CN2C(=O)C3C4CCC(C4)C3C2=O)cc1[N+](=O)[O-]` (configuration not stated) the inhibition was 19.5%. In the case of `Cc1ccc(CNC(=O)c2ccc(Cn3nc(C)c(Cl)c3C)o2)cc1`, the inhibition is reported as 2.97%. `COc1ccc(NC(=O)CCN2CCOCC2)c(OC)c1` showed an inhibition of -3.47%. Compound `COc1ccc(-c2nc3ccccc3c(=O)n2CCOc2ccccc2C)cc1` has an inhibition of 0.63%. Compound `CC(C)c1cc(C(=O)O)c2ccccc2n1` has an inhibition of -2.96%. Compound `COc1ccc(-n2c(-c3ccc(Br)cc3)c[n+]3c2CCC3)cc1` has an inhibition of 2.38%. In the case of `Brc1ccc(-c2cn3c(n2)CCc2ccc4cccnc4c2-3)cc1`, the inhibition is reported as -2.02%. Compound `COc1cc(/C=N/NC(=O)COc2cc(C)cc(C)c2)ccc1OS(=O)(=O)c1ccc(C)cc1` has an inhibition of 10.7%. In the case of `COc1ccc(CC(=O)Nc2ccc3c(c2)CCC3)cc1`, the inhibition is reported as 9.72%. `CC(=O)Nc1ccc(NC(=O)COc2ccc3c(c2)CCC3)cc1` showed an inhibition of 10.5%. For `COc1cccc(NC(=O)COc2ccc3c(c2)CCC3)c1`, the inhibition was 74.3%. In the case of `CCc1ccc(CN(C)CC(=O)Nc2ccc3c(c2)CCC3)cc1`, the inhibition is reported as 48%. For `Cc1cc(C(=O)Cn2nc(C(=O)O)c3ccccc3c2=O)c(C)n1CCc1ccc(F)cc1`, the inhibition was 3.54%. `CC(C)OCCCNC(=O)Nc1cccc2ccccc12` gave an inhibition of -3.82%. `CCOC(=O)c1c(NC(=O)COc2cccc3c2CCN(C)C3=O)sc2c1CCC2` showed an inhibition of 31.8%. Work on `C/C(N)=C(/C#N)C(=O)COC(=O)c1ccccc1Oc1ccccc1` yielded an inhibition of -2.05%. Work on `O=C(Nc1ccc(N2CCN(C(=O)c3ccccc3)CC2)cc1)c1ccc(Br)o1` yielded an inhibition of 19.7%. `O=C(Nc1ccc(N2CCN(C(=O)c3ccccc3)CC2)cc1)c1cc2ccccc2o1` gave an inhibition of 9.58%. Work on `O=C(Nc1ccc(N2CCN(C(=O)c3ccc(Cl)cc3)CC2)cc1)c1ccc2c(c1)OCCO2` yielded an inhibition of -4.15%.
